# IL-1B inflam inh: inflammasome signaling inhibition, IL-1 beta readout | AID 743279 | activity change, % at 57.5 µM | THP-1 LPS/ATP IL-1B secretion, AlphaLISA, 16 h; hits give low values | actives 4.7% (n = 360,000); in the data active means activity change below about -50%; inconclusive means mostly about -30% to -49%
#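 Secreted IL-1B measured by AlphaLISA bead assay after 16 h compound exposure of THP-1 cells; compounds (final up to 57.5 uM) added 1 h before LPS (250 ng/mL) and ATP (1.25 mM) stimulation; lower signal means less secretion.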
# TDP1 inh: TDP1 (human) enzyme inhibition; recombinant TDP1, AlphaScreen DNA substrate cleavage; actives 0.28% (n = 350,000); AID 485290; Potency, µM (highest dose often 130 µM), for inactives: at the highest dose activity change, negative = inhibition, usual class: inhibitors; Q9NUW8; further: potency means the concentration at half of the fitted maximal effect; nearly all actives have a fitted effect of over 40% in size
# Target sequence (Q9NUW8 whole entry, looked up): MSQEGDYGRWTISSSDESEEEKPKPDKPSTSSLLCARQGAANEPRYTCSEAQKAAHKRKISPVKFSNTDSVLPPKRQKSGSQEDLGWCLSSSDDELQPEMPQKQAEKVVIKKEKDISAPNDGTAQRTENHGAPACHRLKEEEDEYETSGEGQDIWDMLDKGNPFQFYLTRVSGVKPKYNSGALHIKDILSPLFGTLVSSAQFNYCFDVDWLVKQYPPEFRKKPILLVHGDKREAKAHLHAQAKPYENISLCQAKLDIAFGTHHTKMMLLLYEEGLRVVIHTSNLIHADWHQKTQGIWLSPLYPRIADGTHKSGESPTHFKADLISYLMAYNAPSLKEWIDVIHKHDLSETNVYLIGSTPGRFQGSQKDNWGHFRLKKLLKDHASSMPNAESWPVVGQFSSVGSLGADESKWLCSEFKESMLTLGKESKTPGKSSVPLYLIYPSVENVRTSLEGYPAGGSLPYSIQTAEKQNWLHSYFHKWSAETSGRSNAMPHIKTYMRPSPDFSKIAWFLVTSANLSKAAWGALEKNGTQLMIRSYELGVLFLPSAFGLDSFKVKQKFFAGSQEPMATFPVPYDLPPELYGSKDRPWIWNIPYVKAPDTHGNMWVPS
#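 Steps: enzyme plus compound, 15 min RT; add biotin/phosphotyrosine-FITC oligonucleotide (15 nM final), react 5 min; add donor/acceptor beads (10 ug/ml final), 10 min; read AlphaScreen. Tdp1 at 1 nM final.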
# Giardia kill: kills Giardia lamblia. Giardia lamblia trophozoite viability. activity change, % at 7.66 µM, hits read low. actives 0.15% (n = 340,000); in the data active means activity change below about -80%; inconclusive means between about -30% and that limit;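 further: parasites exposed to compound for two days anaerobically before the ATP read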
#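 Luminescent ATP signal served as the viability read-out, measured 15-30 min after adding ATP detection reagent to trophozoites that had been incubated with compounds for 48 hrs at 37 deg C anaerobically at 100 cells/well.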
# DT40 TDP1 no CPT: qHTS for Inhibitors of human tyrosyl-DNA phosphodiesterase 1 (TDP1): qHTS in cells in absence of CPT; DT40 Tdp1-/- hTDP1 cells, no CPT, ATP luminescence, 48 h; Potency, µM (top dose mostly 46.2 µM), for inactives: at the highest dose activity change, negative = growth inhibition, usual class: inhibitors; actives 15% (n = 420,000); further: potency means the concentration at half of the fitted maximal effect; nearly all actives have a fitted effect of over 55% in size
#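 Stably hTDP1-transfected Tdp1-null chicken DT40 cells were treated with library compounds minus camptothecin and grown for at least 48 hr at 37 °C, after which cellular ATP was quantified by luminescence.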
# ELG1 DNA repair: blocks ELG1-dependent DNA repair in HEK293T cells; HEK293T ELG1-luciferase reporter, luminescence, 16 h; DNA damage induced by 5-fluorouridine; Potency, µM (doses to about 46.1 µM), without a hit: at the top dose activity change, negative = inhibition, hits mostly inhibitors; actives 2.3% (n = 330,000); AID 504467; further: potency means the concentration at half of the fitted maximal effect; nearly all actives have a fitted effect of over 55% in size
#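 Step one: seed 2,000 cells per well. Step two: pin-transfer compound or DMSO alongside 5-fluorouridine. Step three: incubate 16 hr, 37 °C, 5% CO2. Step four: add ONE-Glo, wait 30 min, read luminescence.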
# TDP1 cell CPT: DT40-hTDP1 cell growth loss with CPT; chicken DT40 Tdp1-/-;hTDP1 cells + 20 nM CPT, ATP luminescence, 48 h; Potency, µM (highest dose often 46.2 µM), for the others: at the top dose activity change, negative = growth inhibition, most hits filed as inhibitors; actives 12% (n = 420,000); AID 686979; further: potency means the concentration at half of the fitted maximal effect; nearly all actives have a fitted effect of over 55% in size
#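 Cell growth measured by CellTiter-Glo luminescence after a minimum 48 h, 37 C compound exposure with 20 nM CPT in Tdp1-knockout DT40 cells stably expressing hTDP1, seeded 400/well; qHTS titration format.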
# * hit, by the source's call; ? = inconclusive; / = not tested or not shown. A selection: hits, their analogues and other compounds. The true share with any hit is near 19%. Unless noted, the call rests on the fitted dose curve; in most records, active means well fitted curve in the direction sought with a large enough effect; inconclusive means small, poorly fitted or top-dose-only effect, or another doubt; inactive means no such curve, though single readings can be large; an effect the other way counts as inactive or inconclusive. On the % scale 0 is the no-effect control and ±100 the full control effect.
SMILES,IL-1B inflam inh,TDP1 inh,Giardia kill,DT40 TDP1 no CPT,ELG1 DNA repair,TDP1 cell CPT
COc1ccc(C2=NN(C(=O)c3cccc([N+](=O)[O-])c3)C(c3cccc([N+](=O)[O-])c3)C2)cc1 (stereo not given),-4,3%,0,-14%,14%,3%
CCc1nc(CN2CCCC(C(=O)c3ccc4c5c(cccc35)CC4)C2)c(C)[nH]1 (stereo not given),-100*,5%,-11,16µM*,?,?
N#CN(Cc1ccccc1)Cc1ccccc1,-64*,5%,-9,-12%,-7%,-22%
Cc1ccc(-c2cn3c(n2)sc2cc(C(=O)NCCCN4CCCCCC4)ccc23)cc1,/,-3%,/,1.6µM*,/,1.6µM*
Cn1c(SCc2ccc(C(F)(F)F)cc2)nc2c([nH]c3ccccc32)c1=O,/,7%,/,18µM*,/,9.2µM*
COc1cc(NC(=O)c2csc(-c3ccncc3)n2)cc(C(=O)Nc2cccc(C(F)(F)F)c2)c1,-15,6%,-6,4.6µM*,5.2µM*,8.2µM*
C=CCNC(=S)N/N=C/c1ccc(C)cc1C,-10,-10%,17,5.2µM*,?,5.2µM*
O=c1c2ccccc2[nH]c(=S)n1CCCN1CCN(C2CCCCC2)CC1,-6,6%,-5,-16%,8%,17%
COc1ccc(C2/C=C\CN(C(=O)Nc3ccc(C(F)(F)F)cc3)CC(=O)N2Cc2ccc(F)cc2)cc1 (stereo not given),0,9%,-24,13µM*,-29%,15µM*
O=C(COc1ccccc1)Nc1ccc(S(=O)(=O)NCc2ccco2)cc1,7,1%,35,?,-25%,?
COc1cc(/C=C2/C(=O)NN(c3cccc(F)c3)C2=O)ccc1OC(=O)c1ccco1,-8,2%,7,16µM*,?,?
O=C(COc1ccccc1)c1cn(CC(=O)N2CCCC2)c2ccccc12,0,-7%,-6,4%,0%,-28%
Nc1ccc(N(CCO)CCO)cc1,-8,/,1,21µM*,-2%,12µM*
Cc1c(OCC(=O)NCC2CCC(C(=O)O)CC2)ccc2c(-c3ccccc3)cc(=O)oc12 (stereo not given),4,/,13,-20%,6%,-26%
COc1ccc(Cl)cc1NC(=O)COC(=O)c1cc(NS(=O)(=O)c2cccs2)ccc1O,24,-3%,4,-4%,?,15%
O=C(Cn1cnc2ccccc21)Nc1cccc(S(=O)(=O)N2CCCC2)c1,-13,1%,7,4.1µM*,5%,5.8µM*
Cc1ccc(NC(=O)CN(C)S(=O)(=O)c2cnc[nH]2)cc1,/,5%,/,-3%,/,15%
CCc1ccc(OCc2cc(=O)n3cc(C)sc3n2)cc1,/,4%,/,-2%,/,-2%
CCOC(=O)C1CCN(C(=O)N(CC)CC)CC1,8,1%,-28,7%,-1%,4%
Cc1cc(C(=O)COc2cccnc2[N+](=O)[O-])c(C)n1Cc1cccs1,-17,2%,-94*,?,6%,?
CC(C)(C)OC(=O)NCCCC[C@H](NC(=O)c1[nH]cnc1C(=O)Nc1ccc(Cl)cc1)C(=O)OC(C)(C)C,-58*,9%,-3,16µM*,?,?
Fc1cccc2sc(Nc3nc4cc5c(cc4s3)OCO5)nc12,12,8%,-10,?,?,21µM*
CCC1CCCCN1CCCNC(=O)C1CCN(Cc2nc(-c3ccc(Cl)cc3)oc2C)CC1 (stereo not given),-90*,4%,12,2.6µM*,-11%,3.7µM*
CCCCn1c(-c2ccccc2)cnc1SCC(=O)NCCc1ccc(OC)c(OC)c1,-77*,0%,19,26µM*,?,23µM*
O=C1CCCC/C=C\C[C@H](CC(=O)N(CCO)Cc2ccccc2)C(=O)N[C@@H](c2ccccc2)CO1,26,0%,-4,-22%,-4%,?
COc1ccc(CCNC(=O)CCc2c(C)nc3cc(-c4ccc(Cl)cc4)nn3c2C)c(OC)c1,/,7%,/,?,/,?
